Reference: PubChem BioAssay (NCATS)
Values joined by “and” are separate entries in the source; they are usually repeats but may differ in a detail not shown here. Equal values may be shown once. Records with an inconclusive call do not appear. Unmarked numbers belong to inactive results. Active and inactive are the calls of the source. Calls come from the whole dose curve; as a rule, active = well fitted curve in the direction sought with a large enough effect; inconclusive = small, poorly fitted or top-dose-only effect, or another doubt; inactive = no such curve, though single readings can be large or run the other way. Where a SMILES comes first, the peptide text is derived from it. Bridges are numbered along the chain shown (N, C = ends). [ ]: non-standard residue; d: D form. The star is where a group is joined. X2 = CC[C@H](C)CCCCC(=O)*; Dab = NCC[C@H](N)C(=O)O

assay: qHTS Assay for Identifying Gametocytocidal Compounds (AID 743244);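 for max response: actives lower the fluorescent signal which means gametocytes are killed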; conditions: P. falciparum 3D7 stage III-V gametocytes, alamarBlue, 72 h; max response: stronger effect = lower value
How it was run: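 Late gametocytes (III–V), P. falciparum 3D7; 72 h drug, then 24 h alamarBlue; resazurin reduction read by fluorescence.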
% is set by controls: 0 for no effect and ±100 for the full control effect; potency is the fitted concentration of half-maximal effect.

Structure (SMILES)	max response	Potency
Cn1nnnc1SCC1=C(C(=O)O)N2C(=O)[C@@H](NC(=O)[C@H](OC=O)c3ccccc3)[C@H]2SC1	10.2%	
CC(=O)OC[C@H]1O[C@@H](O[C@H]2[C@H](O)[C@@H](OC(=O)c3ccccc3C(=O)O)[C@H](O)O[C@@H]2COC(C)=O)[C@H](O)[C@@H](OC(=O)c2ccccc2C(=O)O)[C@@H]1O	-3.61%	
CCN(CC)c1ccc(N=Nc2ccc(S(=O)(=O)N(C)C)cc2)c(S(=O)(=O)NCC[n+]2ccccc2)c1	1.66%	
CN1CCN(C2=Nc3ccccc3Cc3ccccc32)CC1	2.36%	
CNC[C@@H]1CC[C@@H](N)[C@@H](O[C@H]2[C@H](O)[C@@H](O[C@H]3OC[C@](C)(O)[C@H](NC)[C@H]3O)[C@H](N)C[C@@H]2N)O1	-11.2%	
CCCCCCCCCCCCCCCC(=O)OC[C@H](O)[C@H]1OC(=O)C(O)=C1O	0.191%	
COc1cc2[nH]c(C)c(CCN3CCN(c4ccccc4)CC3)c2cc1OC	16.1%	
O=C(O)c1ccccc1[O-].O=C(O)c1ccccc1[O-].[Zn+2]	3.06%	
O=P(O)(O)OC(Cn1cncn1)(Cn1cncn1)c1ccc(F)cc1F	1.82%	
CCC(CN)CC(C)CCNCC(O)CNCC(C)CC(CC)CN (centres undefined)	-11%	
O=C(CO)[C@@H](O)[C@H](O)[C@H](O)CO	0.975%	
CCCCc1cc2c(=O)c(C(=O)OC)c[nH]c2cc1OCc1ccccc1	5.7%	
CC[C@H](C)CCCCC(=O)N[C@@H](CCN)C(=O)N[C@H](C(=O)N[C@@H](CCN)C(=O)N[C@H]1CCNC(=O)[C@H]([C@@H](C)O)NC(=O)[C@H](CCN)NC(=O)[C@H](CCN)NC(=O)[C@H](CC(C)C)NC(=O)[C@@H](CC(C)C)NC(=O)[C@H](CCN)NC1=O)[C@@H](C)O (X2-[Dab]T[Dab][Dab][Dab][dL]L[Dab][Dab]T; lactam 4-C)	13.6%	
CCCCCCCCCCCCCCCCCC(=O)[O][Al]	-2.25%	
O=C(OCCO)c1ccccc1O	18.8%	
CCC(=O)O	-11.8%	
C=CCNC1=C2C[C@@H](C)C[C@H](OC)[C@H](O)[C@@H](C)/C=C(\C)[C@H](OC(N)=O)[C@@H](OC)/C=C\C=C(/C)C(=O)NC(=CC1=O)C2=O		2.82 µM (active)
Cc1ccccc1CNc1ncnc2c1ncn2[C@@H]1O[C@H](CO)[C@@H](O)[C@H]1O	-9.34%	
COc1ccc(C2NC(=S)N3C(c4ccc(OC)c(OC)c4)NC(=S)N23)cc1OC (centres undefined)		0.0023 µM (active)
CCC[C@@]1(CCc2ccccc2)CC(O)=C([C@H](CC)c2cccc(NS(=O)(=O)c3ccc(C(F)(F)F)cn3)c2)C(=O)O1	14.3%	

Structure (SMILES)	max response	Potency
CC(=O)O[C@H]1CC[C@@]2(C)C(=CC[C@@H]3[C@@H]2CC[C@]2(C)C(c4cccnc4)=CC[C@@H]32)C1	-2.25%	
CCCOc1ccc2nc(NC(=O)OC)sc2c1	-5%	
CCOC(=O)[C@H](CCc1ccccc1)N[C@@H](C)C(=O)N1CC2(C[C@H]1C(=O)O)SCCS2	8.21%	
CCN(CC)CCOC(=O)c1ccc(N)cc1Cl	-6.93%	
O=C(Cn1c(=O)sc2ccc(Cl)cc21)N1CCN(CCO)CC1	-8.47%	
Cc1c(N)nc(C(CC(N)=O)NCC(N)C(N)=O)nc1C(=O)NC(C(=O)NC(C)C(O)C(C)C(=O)NC(C(=O)NCCc1nc(-c2nc(C(=O)NCCCN[C@@H](C)c3ccccc3)cs2)cs1)C(C)O)C(O[C@@H]1O[C@@H](CO)[C@@H](O)[C@H](O)[C@@H]1O[C@H]1O[C@H](CO)[C@@H](O)[C@H](OC(N)=O)[C@@H]1O)c1cnc[nH]1 (some centres undefined)	6.97%	
O=C1O[C@@H]2[C@@H](O)[C@H](O)O[C@@H]2[C@H]1O	3.86%	
Cc1cc(-n2c(=O)[nH]c(=O)n(C)c2=O)ccc1Oc1ccc(S(=O)(=O)C(F)(F)F)cc1	-1.23%	
O=c1[nH]cnc2[nH]cc(CN3CCCCC3)c12	10.8%	
CC#CCC(C)[C@H](O)/C=C/[C@@H]1[C@H]2c3cccc(CCCC(=O)O)c3O[C@H]2C[C@H]1O (some centres undefined)	6.65%	
CS(=O)(=O)NC(=O)CCC/C=C\C[C@H]1C(=O)C[C@@H](O)[C@@H]1/C=C/[C@H](O)COc1ccccc1	-11.4%	
O=C1O[C@H]2[C@H](O)[C@@H]1OC(O)[C@H]2O (some centres undefined)	-4.25%	
COc1cc(C[C@@H]2NCCc3cc(O)c(O)cc32)cc(OC)c1OC	-17.1%	
CCC(=O)OCC(=O)[C@@]1(OC(=O)CC)[C@H](C)C[C@H]2[C@@H]3CCC4=CC(=O)C=C[C@]4(C)[C@@]3(F)[C@@H](O)C[C@@]21C	-4.58%	
COc1cc2c(c(OC)c1OC)-c1c(cc3c(c1OC)OCO3)C[C@@H](C)[C@](C)(O)C2	3.46% and 15.8%	
CC1(C)C2CC[C@]3(C)[C@H](C(=O)C=C4[C@@H]5C[C@@](C)(C(=O)O)CC[C@]5(C)CC[C@]43C)[C@@]2(C)CC[C@@H]1O[C@H]1O[C@H](C(=O)O)[C@@H](O)[C@H](O)[C@H]1O[C@@H]1O[C@H](C(=O)O)[C@@H](O)[C@H](O)[C@H]1O (some centres undefined)	-0.804%	
C[C@H](/C=C/[C@H](C)C(C)(C)O)[C@H]1CC[C@H]2/C(=C/C=C3C[C@@H](O)C[C@H](O)C3)CCC[C@]12C	11.6%	
CN(C)CCOc1ccccc1Cc1ccccc1 (tested in a mixture with another compound)	6.62%	
CCOC(=O)[C@H](CCc1ccccc1)N[C@H]1CCCN2CCC[C@@H](C(=O)O)N2C1=O	-15.1%	
